One assay concerns CP211. The assay is described as follows: qHTS profiling for inhibitors of Plasmodium falciparum proliferation (AID 504749). Also: nearly all actives have a fitted effect of over 60% in size. Particulars: P. falciparum in erythrocytes, SYBR Green DNA, 72 h; series mostly up to 28.7 µM. Put shortly: (§1)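 SYBR Green fluorescence of parasite DNA, read after lysis and overnight dark incubation, measured growth over 72 h in erythrocyte culture at 0.3% parasitemia and 2.5% hematocrit. Data normalised to DMSO and 0.29 uM artemisinin, with plate-drift correction.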

Another assay relates to CP268. Described as above. Particulars: P. falciparum in erythrocytes, SYBR Green DNA, 72 h; series mostly up to 28.7 µM. In a few lines:
as §1

The subject of the next assay is CP291. The assay is described as above. The note with it: P. falciparum in erythrocytes, SYBR Green DNA, 72 h; series mostly up to 28.7 µM. Put shortly:
as §1

The subject of a further assay is CP305. Described as above. Particulars: P. falciparum in erythrocytes, SYBR Green DNA, 72 h; series mostly up to 28.7 µM. In a few lines: as §1
The subject of another assay is CP325. Described as above. The note with it: P. falciparum in erythrocytes, SYBR Green DNA, 72 h; series mostly up to 28.7 µM. Put shortly: as §1
Another assay relates to DIV14. The assay is described as above. Particulars: P. falciparum in erythrocytes, SYBR Green DNA, 72 h; series mostly up to 28.7 µM. In a few lines: as §1
For the next assay, the system named is P93_24. The description is as above. The note with it: P. falciparum in erythrocytes, SYBR Green DNA, 72 h; series mostly up to 28.7 µM. Put shortly: as §1
The nature of assay [1]: Confirmation and Secondary Assay for Modulators of Hemoglobin Beta Chain Splicing at IVS2 654 locus (AID 910).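 Also: HeLa cells stably carrying EGFP split by mutant beta-globin IVS2-654 intron.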 Particulars: HeLa EGFP-654 splicing reporter, GFP fluorescence, 48 h; series mostly up to 46.1 µM. Put shortly:
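Readout: per-well total peak green fluorescence (488 nm ex, 500–520 nm em) from objects 5–250 µm, reflecting correct splicing of an EGFP-654 reporter. Compounds were applied for 2 days at 37 °C to overnight-plated HeLa EGFP-654 cells; controls were DMSO and 500 nM IVS2-654 PNA.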

Assay [2] can be described thus: Confirmation and Secondary Assay for Modulators of Hemoglobin Beta Chain Splicing at IVS2 705 locus (AID 930).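 Also: HeLa cells stably expressing the EGFP-705 splicing reporter; GFP fluorescence per well restored by corrected splicing of the IVS2-705 intron in EGFP.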 Particulars: HeLa EGFP-705 splicing reporter, GFP fluorescence, 48 h; series mostly up to 46.1 µM. In a few lines:
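HeLa cells stably carrying EGFP interrupted by mutant beta-globin intron 2 (IVS2-705) treated 2 days at 37C with compound; 500 nM antisense PNA as control. Correct splicing read as total peak GFP intensity per well by laser-scanning cytometry.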

Assay [3] in a line: Cell Viability - Jurkat (AID 426;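 active = dose-dependent loss of cell ATP signal giving a full or clear fitted curve, ranked by lower potency value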; also: potency is read from the fitted curve at half-maximal effect). Particulars: qHTS. In a few lines:
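Cytotoxicity taken as drop in cellular ATP (CellTiter-Glo luminescence, 20 min room temperature) after 40 hr, 37C treatment of 5000 Jurkat Clone E6-1 cells per well; concentration-response fitted with Hill equation for AC50.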

A short description of assay [4]: Cell Viability - Hek293 (AID 427;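 active = compounds whose dose-response curve shows a full or clear partial loss of cell viability, called from curve shape rather than a numeric limit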;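 also: potency is read from the fitted curve at half-maximal effect; cells exposed to compound for 40 hours at 37 °C before reading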). The note with it: qHTS. Put shortly: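 HEK293 cells in complete medium were exposed to compound for 40 hr at 37 °C, then cellular ATP was read by CellTiter-Glo luminescence. Data were normalized to DMSO (basal) and 100 uM tamoxifen (100% inhibition), and AC50 came from Hill fits.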
Assay [5] is described as follows: Cell Viability - HepG2 (AID 433; calls by dose curve;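 also: potency is read from the fitted curve at half-maximal effect; potency for ATP loss meaning cytotoxicity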). Particulars: qHTS. In a few lines: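 Read-out is luciferase-based quantitation of cellular ATP as a measure of viable HepG2 cells after 40 h treatment at 37 °C. Signal decrease is scaled between DMSO-only and 100 uM tamoxifen controls, with AC50 fitted by the Hill equation.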
Assay [6] is described as follows: Cell Viability - SK-N-SH (AID 435; calls by dose curve;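 also: potency is read from the fitted curve at half-maximal effect; compound exposure lasted 40 h at 37 °C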). Particulars: SK-N-SH neuroblastoma cell viability qHTS. In a few lines: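 Luminescent ATP signal served as the viability read-out after 40 hours of compound treatment of human neuroblastoma SK-N-SH cells. Concentration-response data, scaled between DMSO and 100 uM tamoxifen, gave AC50 values by standard Hill modeling.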
Assay [7] in a line: qHTS Assay for Identification of Small Molecule Inducers of Hypoxia Response (AID 2120; active = well fitted curve in the direction sought with a large enough effect in the signal ratio, with a control signal flat, not every such curve was filed as active; the % refers to the signal ratio). The note with it: hypoxia response reporter cells, beta-lactamase ratio readout; series mostly up to 104 µM. In a few lines: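 Reporter induction read as the CCF4 blue/green (460nm/530nm) emission ratio after 2.5 h dye loading at room temperature. ME-180 HRE-beta-lactamase cells received titrated compounds for 17 h at 37 degrees Celsius; AC50 values derived.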

In assay [8] the target is Cytochrome P450 2D6 (Homo sapiens) (UniProt P10635). The assay is described as follows: qHTS for inhibitors of CYP2D6 against the NCATS DSHEA and TCM libraries (AID 1919972). The note with it: CYP2D6 enzymatic inhibition, luminescence qHTS; series mostly up to 34.1 µM. In a few lines: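 CYP2D6 enzyme with pro-luciferin substrate in manufacturer buffer (typically 100 mM KPO4), preincubated 15 min RT with substances (most at 19.5 nM upward); NADPH regeneration system (1x) started 30–45 min RT reaction; P450-Glo luminescence read after 30 min; quinidine as intraplate control.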
Cytochrome P450 2D6 (Homo sapiens), sequence (P10635 whole entry, looked up): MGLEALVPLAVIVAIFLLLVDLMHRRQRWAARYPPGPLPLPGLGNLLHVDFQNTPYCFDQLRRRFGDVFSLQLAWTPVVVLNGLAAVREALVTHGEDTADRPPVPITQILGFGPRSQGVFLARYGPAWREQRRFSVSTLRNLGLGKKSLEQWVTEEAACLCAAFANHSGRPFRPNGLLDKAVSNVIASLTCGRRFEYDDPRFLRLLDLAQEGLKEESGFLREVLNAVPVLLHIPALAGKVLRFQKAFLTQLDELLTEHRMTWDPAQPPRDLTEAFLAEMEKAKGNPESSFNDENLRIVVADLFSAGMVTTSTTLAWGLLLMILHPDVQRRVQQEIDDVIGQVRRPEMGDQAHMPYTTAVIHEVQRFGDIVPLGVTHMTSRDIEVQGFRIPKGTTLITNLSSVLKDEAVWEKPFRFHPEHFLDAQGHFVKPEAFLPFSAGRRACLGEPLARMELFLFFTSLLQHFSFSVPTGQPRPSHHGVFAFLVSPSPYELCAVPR

For assay [9], the target named is Cytochrome P450 2C9 (Homo sapiens) (UniProt P11712). Put plainly: qHTS for inhibitors of CYP2C9 against the NCATS DSHEA and TCM libraries (AID 1919973). Also: potency is read from the fitted curve at half-maximal effect. Particulars: recombinant CYP2C9 enzyme activity, luminescence; series mostly up to 34.1 µM. In a few lines: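 Each CYP isoform and its pro-luciferin substrate, at isoform-specific final concentrations, were preincubated 15 min at RT with substances. NADPH regeneration solution (1x) started a 30-45 min reaction, and P450-Glo luminescence was read.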
Cytochrome P450 2C9 (Homo sapiens), sequence (P11712 whole entry, looked up, canonical isoform): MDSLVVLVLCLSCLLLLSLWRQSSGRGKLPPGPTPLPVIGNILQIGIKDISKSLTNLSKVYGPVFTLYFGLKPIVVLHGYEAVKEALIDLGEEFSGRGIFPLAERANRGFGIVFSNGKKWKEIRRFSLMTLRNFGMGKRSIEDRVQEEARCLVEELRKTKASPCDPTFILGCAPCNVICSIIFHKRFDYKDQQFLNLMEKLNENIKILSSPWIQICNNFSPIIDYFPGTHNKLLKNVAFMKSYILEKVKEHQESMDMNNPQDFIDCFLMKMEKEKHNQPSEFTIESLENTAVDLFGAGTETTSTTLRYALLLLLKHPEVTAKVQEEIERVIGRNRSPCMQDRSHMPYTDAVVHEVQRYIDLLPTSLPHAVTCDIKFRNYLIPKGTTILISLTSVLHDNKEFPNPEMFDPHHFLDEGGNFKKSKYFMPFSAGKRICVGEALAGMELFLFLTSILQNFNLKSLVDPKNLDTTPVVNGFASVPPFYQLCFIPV

Assay [10] can be described thus: KB-3-1 P-gp reporter qHTS against the NCATS DSHEA and TCM libraries (AID 1919975). Particulars: KB-3-1 parental cells, CellTiter-Glo luminescence viability, 72 h; series mostly up to 26.1 µM. In a few lines:
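KB-3-1 parental line, 1536-well qHTS: cells seeded, ~4 h attachment, pintool compound addition, ~72 h at 37C, then CellTiter-Glo, 30 min RT, luminescence. Concentration-response format.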

For assay [11], the target named is Nuclear receptor subfamily 1 group I member 2 (Homo sapiens) (UniProt O75469). Put plainly: Dual reporter qHTS for agonist of Pregnane X Receptor (hPXR) against the NCATS DSHEA and TCM libraries: Luminescence readout (AID 1920059). The note with it: hPXR dual reporter cells, luciferase luminescence agonist; series mostly up to 40 µM. Put shortly: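 Luminescent PXR reporter read (ONE-Glo) after a CellTiter-Fluor viability read, following 24 h, 37C treatment of HepG2 cells stably carrying hPXR-Luc.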
Nuclear receptor subfamily 1 group I member 2 (Homo sapiens), sequence (O75469 whole entry, looked up): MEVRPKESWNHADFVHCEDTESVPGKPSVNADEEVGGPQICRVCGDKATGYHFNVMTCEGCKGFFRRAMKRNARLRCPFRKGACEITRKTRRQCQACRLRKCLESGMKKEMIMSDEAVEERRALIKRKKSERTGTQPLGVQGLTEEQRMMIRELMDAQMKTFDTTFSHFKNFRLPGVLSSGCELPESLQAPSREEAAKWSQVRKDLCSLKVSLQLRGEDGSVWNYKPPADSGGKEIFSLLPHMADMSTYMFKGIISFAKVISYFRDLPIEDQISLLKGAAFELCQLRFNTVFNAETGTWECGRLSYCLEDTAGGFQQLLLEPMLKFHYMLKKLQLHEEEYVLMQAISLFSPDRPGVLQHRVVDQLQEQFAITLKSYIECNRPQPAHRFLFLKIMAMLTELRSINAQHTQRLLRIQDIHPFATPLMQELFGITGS

Assay [12] has the same target. Put plainly: Dual reporter qHTS for antagonist of Pregnane X Receptor (hPXR) against the NCATS DSHEA and TCM libraries: Luminescence Readout (AID 1920060). The note with it: hPXR dual reporter cells, luciferase luminescence, antagonist mode; series mostly up to 40 µM. Put shortly:
(§2)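 hPXR-Luc HepG2 cells exposed 24 h at 37 C to compounds with 2 uM rifampicin in antagonist mode; luciferase luminescence measured by ONE-Glo, with CellTiter-Fluor viability read beforehand.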

The nature of assay [13]: Dual reporter qHTS for antagonist of Pregnane X Receptor (hPXR) against the NCATS DSHEA and TCM libraries: Fluorescence Readout (AID 1920061). The note with it: PXR dual reporter cells, antagonist mode; series mostly up to 40 µM. In a few lines:
as §2

SMILES strings stand for the structures. Unmarked numbers belong to inactive results. Results filed as inconclusive are left out. Calls of active or inactive are those of the source. Unless noted, calls follow the shape of the dose curve; as a rule, active = well fitted curve in the direction sought with a large enough effect; inconclusive = small, poorly fitted or top-dose-only effect, or another doubt; inactive = no such curve, though single readings can be large; an effect the other way counts as inactive or inconclusive. Where only a bound is given, the exact number is not on record here.

As for `CCC(C)n1ncn(-c2ccc(N3CCN(c4ccc(OCC5COC(Cn6cncn6)(c6ccc(Cl)cc6Cl)O5)cc4)CC3)cc2)c1=O` (stereo unspecified), the Potency result in the assay on CP211, with CP268, with CP291, with CP305, in the assay with CP325 and with DIV14 was “inactive” in each case. The Potency result with P93_24 is “inactive”.
Turning to `O=C1CC(c2ccccc2)Oc2ccccc21` (stereo unspecified), the Potency result in assay [1] and in assay [2] was “inactive” each time.
For the molecule `CC12CCC(CC1=O)C2(C)C` (stereo unspecified), the Potency in [3], in [4], in assay [5] and in assay [6] was over 92 µM each time. The result in assay [7] was inactive.
Regarding `O=c1c(O[C@@H]2O[C@H](CO)[C@H](O)[C@H](O)[C@H]2O)c(-c2ccc(O)c(O)c2)oc2cc(O)cc(O)c12`, the Potency result in assay [8] and in assay [11] was “inactive” in each case. In addition, the Potency in assay [9] was 7.94 µM (active). The outcome in [10], in [12] and in [13] was inactive.
Regarding `CC(C)CN(C[C@@H](OP(=O)(O)O)[C@H](Cc1ccccc1)NC(=O)O[C@@H]1CCOC1)S(=O)(=O)c1ccc(N)cc1`, the Potency entry with CP211, in the assay with CP268, in the assay on CP291, in the assay on CP305, in the assay on CP325 and in the assay with DIV14 was “inactive” in each case. For the same molecule, the Potency entry in the assay with P93_24 is “inactive”.
On to `CC(C)=CCC[C@](C)(OC1OC(COC2OCC(O)C(O)C2O)C(O)C(O)C1O)[C@H]1CC[C@]2(C)[C@@H]1[C@H](O)C[C@@H]1[C@@]3(C)CC[C@H](OC4OC(CO)C(O)C(O)C4OC4OC(CO)C(O)C(O)C4O)C(C)(C)[C@@H]3CC[C@]12C` (stereo partly specified), for which the Potency result in assay [8], in assay [9] and in assay [11] was “inactive” throughout. In addition, the outcome in assay [10], in assay [12] and in [13] was inactive.
On to `O=C(/C=C/c1ccc(O)c(O)c1)O[C@@H](C(=O)O)[C@@H](OC(=O)/C=C/c1ccc(O)c(O)c1)C(=O)O`, for which the Potency in [3], in assay [4], in [5] and in [6] was over 92 µM in each case. Further, the outcome in [7] was inactive.
For `O=C(/C=C/c1ccc(O)c(O)c1)O[C@H]1[C@H](O)C[C@](O)(C(=O)O)C[C@H]1OC(=O)/C=C/c1ccc(O)c(O)c1`, the Potency result in [8] and in [11] was “inactive” each time. Moreover, the Potency in assay [9] is 15.8 µM (active). In addition, the result in [10], in [12] and in assay [13] was inactive.
On to `O=C(O)c1cc(O)c2c(c1)[C@H]([C@H]1c3cc(C(=O)O)cc(O)c3C(=O)c3c(O[C@@H]4OC(CO)C(O)C(O)C4O)cccc31)c1cccc(O[C@@H]3OC(CO)C(O)C(O)C3O)c1C2=O` (stereo partly specified), for which the Potency entry in assay [1] and in assay [2] was “inactive” in each case.

The values above are taken from PubChem BioAssay (NCATS).
